# High-throughput results deposited in PubChem by National Center for Advancing Translational Sciences (NCATS).
# DT40 TDP1 no CPT: qHTS for Inhibitors of human tyrosyl-DNA phosphodiesterase 1 (TDP1): qHTS in cells in absence of CPT. DT40 Tdp1-/- hTDP1 cells, no CPT, ATP luminescence, 48 h. Potency, µM (highest dose often 46.2 µM), for inactives: top-dose activity change, negative = growth inhibition, hits mostly inhibitors. 420,000 tested, 15% active. AID 686978, 2013; note: potency is the fitted concentration of half-maximal effect; % is set by controls: 0 for no effect and ±100 for the full control effect; nearly all actives have a fitted effect of over 55% in size
#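 Compound effects on proliferation are scored in DT40 Tdp1-/-;hTDP1 cells in the absence of CPT. ATP levels (CellTiter-Glo luminescence) are recorded after a ≥48 hr, 37 °C incubation.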
# TDP1 cell CPT: DT40-hTDP1 cell growth loss with CPT | chicken DT40 Tdp1-/-;hTDP1 cells + 20 nM CPT, ATP luminescence, 48 h | Potency, µM (top dose mostly 46.2 µM), for inactives: at the highest dose activity change, negative = growth inhibition, hits mostly inhibitors | 420,000 tested, 12% active; note: potency is the fitted concentration of half-maximal effect; % is set by controls: 0 for no effect and ±100 for the full control effect; nearly all actives have a fitted effect of over 55% in size
#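 Chicken DT40 Tdp1-/- cells stably complemented with human TDP1 were seeded at 400 cells/well in medium containing 20 nM camptothecin, exposed to pin-transferred compounds, and grown at 37 °C for at least 48 hr. Viability was read as ATP luminescence.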
# IL-1B inflam inh: blocks inflammasome-driven IL-1 beta release; THP-1 LPS/ATP IL-1B secretion, AlphaLISA, 16 h; stronger effect = lower value; activity change, % at 57.5 µM; 360,000 tested, 4.7% active; in the data active = activity change below about -50%; inconclusive = mostly about -30% to -49%; note: % is set by controls: 0 for no effect and ±100 for the full control effect
#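 THP-1 cells pretreated 1 hr with compounds (up to 57.5 uM final), then stimulated with LPS (250 ng/mL final) plus ATP (1.25 mM final); secreted IL-1B measured by AlphaLISA after 16 hr, decreased signal indicating inhibition.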
# HepG2 tox: counter-screen for TGF-b inhibitors: cytotoxicity in HepG2 cells; HepG2 CAGA-GFP viability, ATP luminescence, 18 h; Potency, µM (titrated, usually from 46.1 µM), without a hit: at the highest dose activity change, negative = cytotoxicity, usual class: cytotoxic; 410,000 tested, 0.76% active; AID 588856; note: potency is the fitted concentration of half-maximal effect
#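 CellTiter-Glo luminescence gave cytotoxicity after 18 hours at 37 degrees C. The cells were HepG2 CAGA-GFP in 1% FBS DMEM, stimulated with 500 pg/mL TGF-beta after compound addition. %Activity was normalised to no-cell wells (complete cell-killing) and DMSO (no toxicity), and curves were fitted and classified.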
# TDP1 block: blocks human tyrosyl-DNA phosphodiesterase 1 | Q9NUW8 | recombinant TDP1, AlphaScreen DNA substrate cleavage | Potency, µM (titrated, usually from 130 µM), inactives show top-dose activity change, negative = inhibition, actives largely listed as inhibitors | 350,000 tested, 0.28% active | AID 485290; note: potency is the fitted concentration of half-maximal effect; % is set by controls: 0 for no effect and ±100 for the full control effect; nearly all actives have a fitted effect of over 40% in size
# Target sequence (Q9NUW8 whole entry, looked up): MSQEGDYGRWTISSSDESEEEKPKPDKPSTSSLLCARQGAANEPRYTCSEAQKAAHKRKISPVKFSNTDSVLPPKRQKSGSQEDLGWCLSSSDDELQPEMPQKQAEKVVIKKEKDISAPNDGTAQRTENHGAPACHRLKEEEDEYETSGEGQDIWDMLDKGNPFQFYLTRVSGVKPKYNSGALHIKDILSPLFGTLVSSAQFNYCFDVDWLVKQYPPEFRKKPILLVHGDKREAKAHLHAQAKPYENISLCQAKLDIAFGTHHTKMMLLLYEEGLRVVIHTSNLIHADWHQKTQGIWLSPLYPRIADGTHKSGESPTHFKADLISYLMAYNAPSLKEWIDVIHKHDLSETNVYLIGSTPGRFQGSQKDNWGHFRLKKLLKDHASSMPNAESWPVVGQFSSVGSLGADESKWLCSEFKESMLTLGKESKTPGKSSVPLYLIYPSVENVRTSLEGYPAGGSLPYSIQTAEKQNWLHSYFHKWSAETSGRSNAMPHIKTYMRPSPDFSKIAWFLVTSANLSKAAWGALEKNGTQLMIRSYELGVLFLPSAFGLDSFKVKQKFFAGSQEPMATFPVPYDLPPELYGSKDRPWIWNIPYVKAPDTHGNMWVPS
#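 Tdp1 1 nM final; 15 min RT w/ cpd; substrate 15 nM, 5 min; beads 10 ug/ml, 10 min; AlphaScreen read. Neg ctrl: no enzyme.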
# TGFb SMAD3 inh: inhibitors of TGF-b signaling; 410,000 tested, 1.2% active; Potency, µM (series often up to 46.1 µM), for the others: top-dose activity, negative = inhibition, most hits filed as inhibitors; HepG2 CAGA-GFP TGF-b/SMAD3 reporter, GFP fluorescence, 18 h; TGF-beta stimulated, 500 pg/mL final; AID 588855; note: potency is the fitted concentration of half-maximal effect; % is set by controls: 0 for no effect and ±100 for the full control effect; nearly all actives have a fitted effect of over 65% in size
#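 Read-out: total well GFP (ex488/em500-530) summed from mean per-cell fluorescence. Cells: HEPG2 CAGA-GFP, 1% FBS DMEM, 18 h at 37 degrees C with 500 pg/mL final TGF-beta. Unstimulated wells served as the full-inhibition control; stimulated DMSO wells = 0%.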
# * marks the source's active call; other numbers are inactive results; ? = inconclusive; / = no result given; [ ] = another dose, or the depositor's remark. Only some compounds are listed: those with a hit (about 19% of all), similar ones and a draw of the others. Unless noted, calls come from the whole dose curve; as a rule, active = well fitted curve in the direction sought with a large enough effect; inconclusive = small, poorly fitted or top-dose-only effect, or another doubt; inactive = no such curve, though single readings can be large; an effect the other way counts as inactive or inconclusive.
SMILES,DT40 TDP1 no CPT,TDP1 cell CPT,IL-1B inflam inh,HepG2 tox,TDP1 block,TGFb SMAD3 inh
CC(C)(C)C(=O)Cn1ncc(Cl)c(Cl)c1=O,10µM*,16µM*,-101*,-9%,6%,-1%
O=C(NCCc1ccc(Cl)cc1)c1nnc(Cc2ccc(Cl)cc2)o1,-8%,-24%,-26,-3%,0%,-7%
O=C(CCCC1=NS(=O)(=O)c2ccccc2N1)N1CCN(c2ccc([N+](=O)[O-])cc2)CC1,18%,2%,0,-1%,4%,8%
CCOc1ccccc1NC(=O)C1CCN(S(=O)(=O)c2ccc3[nH]c4c(c3c2)CCCCC4)CC1,?,?,/,0%,3%,0%
Cc1c(OCC(=O)NCc2ccccn2)ccc2c(-c3ccccc3)cc(=O)oc12,?,-4%,6,1%,/,14%
O=C(O)c1c(Cl)cccc1Nc1ccccc1,23µM*,-10%,-3,-10%,/,11%
Cc1ccc(-c2nc(N3CCN(c4ccccc4Cl)CC3)c3ccccc3n2)cc1,-18%,-8%,/,1%,-7%[12.3 µM],-2%
Cc1nn(-c2ccccc2)c2c1C(c1ccc(Cl)cc1)N(c1ccccc1)C(=O)N2 (stereo not given),-25%,?,-14,0%,8%,-14%
COc1ccccc1N1CCN(C(=O)c2cc3ccc4ccc(C)[nH]c4c3n2)CC1,21µM*,?,/,-41%,6%,?
CN(Cc1ccccc1Cl)C(=O)CNC(=O)C12CC3CC(CC(C3)C1)C2,?,21µM*,4,-27%,0%,-15%
O=C(/C(=C\c1ccccc1)c1nc2ccccc2[nH]1)c1ccc(Cl)cc1,6.5µM*,7.3µM*,-100*,-56%,5%,?
COc1ccc(C(=O)NCCn2cc(SCC(N)=O)c3ccccc32)cc1,7%,1%,0,0%,/,2%
COC(=O)c1ccccc1NS(=O)(=O)c1ccc(F)cc1,-10%,?,19,-9%,-2%,0%
O=C(NC1CCCCC1)c1nc(C2CCNCC2)oc1-c1ccccc1,?,?,-66*,-2%,/,-4%
CC(=O)Nc1ccc(NC(=O)C(Cc2ccccc2)NS(=O)(=O)c2ccc3c(c2)oc(=O)n3C)cc1 (stereo not given),4%,-9%,/,-4%,2%,16%
CCOC(=O)C1=C(CSc2nc3c(cc2C#N)CN(C)CC3)OC(N)=C(C#N)C1c1ccccc1 (stereo not given),29µM*,?,2,3%,4%,36%
S=C(N/N=C/c1ccccc1Cl)Nc1ccccc1,?,16µM*,12,-6%,7%,?
CCc1ccc2nc(N3CCN(C(=O)C(C)(C)C)CC3)sc2c1,18µM*,?,-2,-5%,1%,-26%
CN1CCN(c2nc(N3CCN(c4ccccc4)CC3)ncc2F)CC1,?,?,-71*,-19%,5%,-27%
COc1ccc(-c2noc(CCC(=O)N(C)c3cc(Cl)ccc3OC)n2)cc1,-29%,?,/,-20%,-2%,-23%
COc1ccc(CNC(=O)[C@H](C)[C@H]2C[C@]2(C)[C@H](NC(=O)OCc2ccccc2)c2ccccc2)cc1OC,/,/,/,/,7%,/
Fc1cccc(Cc2c(-c3ccc(Cl)cc3)nc3ccc(Br)cn23)c1,16µM*,?,?,-19%,/,?
Cc1ccc(-c2nc3ccccc3o2)cc1NC(=O)COc1ccccc1C,4%,-8%,/,20%,/,33%
O=C(N/N=C/c1c(O)ccc2ccccc12)Nc1ccccc1,15µM*,26µM*,85,-10%,/,15%
O=C(CSc1nc2ccccc2c(=O)n1-c1ccccc1F)Nc1ccc2c(c1)CCC2,?,?,7,-27%,-5%,-24%
SMILES,DT40 TDP1 no CPT,TDP1 cell CPT,IL-1B inflam inh,HepG2 tox,TDP1 block,TGFb SMAD3 inh
c1ccc(CN=C(NCc2ccccc2)NCc2ccccc2)cc1,2.9µM*,2.3µM*,-80*,22µM*,/,?
CC1=C(C(=O)N(C(C)C)C(C)C)CC(CC(=O)NC2CC2)C(=O)N1Cc1ccc(C(C)(C)C)cc1 (stereo not given),29µM*,?,0,/,/,/
Oc1ccc(C=NNC(=S)Nc2ccc(F)cc2)c(O)c1,?,-104%,145,-12%,/,-4%
Cn1cc(C(=O)NCCN2CCN(c3cccc(Cl)c3)CC2)c2c3ccccc3n(C)c2c1=O,15µM*,26µM*,4,-14%,5%,-8%
O=C(CSc1nc2cc(Cl)ccc2s1)N1CCCc2ccccc21,14µM*,?,-3,-31%,-8%,?
CC1=NN(C(=O)c2ccc(Br)cc2)C(O)(C(F)(F)OC(F)(F)F)C1 (stereo not given),?,?,-55*,-60%,1%,16µM*
Cc1cc(C(=O)NCC2CCC3(CCN(Cc4cccc(F)c4F)CC3)O2)n(C)n1 (stereo not given),12µM*,21µM*,/,/,/,/
O=S1(=O)CCOC[C@H](CC2CCCCC2)N1Cc1ccccc1F,20µM*,?,-16,-13%,/,?
COc1ccc(CNC(=O)C2CCN(S(=O)(=O)c3ccc(-c4nn[nH]n4)cc3)CC2)cc1,-12%,-5%,-2,-3%,-5%,19%
CN(C)c1ccc(/C=C2/CCCc3c2nc2ccccc2c3C(=O)O)cc1,-20%,-2%,/,-1%,/,-23%
NCCc1nc2cccnc2n1-c1ccccc1,-5%,-16%,/,7%,4%,-30%
CC(C)(C)n1nnnc1C(c1cccs1)N1CCN(C/C=C/c2ccccc2)CC1 (stereo not given),?,?,-10,3%,/,-3%
Cc1cccc(OCC(=O)N(Cc2cccc(Cl)c2)Cc2ccco2)c1C,-82%,6.5µM*,/,-40%,0%,/
Cn1nc(-c2ccc3c(c2)OCCO3)c2ccccc2c1=O,21µM*,?,37,-5%,0%,0%
NS(=O)(=O)c1ccc(N=C2C(=O)Nc3ccccc32)cc1,-18%,-15%,1,7%,-6%,0%
COc1ccc([N+](=O)[O-])cc1NC(=O)CSCc1ccc(Br)cc1,?,?,-27,-2%,3%,22%
CCCCCCCC/C=C\CCCCCCCCN,-8%,-1%,/,/,/,/
Cc1ccc(NC(=O)CN2CCCN(Cc3cc(C)ccc3C)S2(=O)=O)c(Cl)c1,?,18µM*,/,-24%,8%,?
O=S(=O)(c1ccccc1)c1nnn2c1nc(NC1CCCCC1)c1sccc12,-6%,-18%,/,3%,-3%,22%
COc1ccccc1-c1nnc(NC(=O)c2ccc(S(=O)(=O)N3CCCC3)cc2)o1,9.2µM*,23µM*,0,-32%,5%,-11%
